# Measurements: ChEMBL document CHEMBL1961873, “Compounds: GSK PKIS; Assays: Nanosyn kinase panel” (2012)
# Assays:
# [1] = biological target: Sphingosine kinase 1 (Homo sapiens) (UniProt Q9NYA1); details: at 1 µM;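 note: mean SPHK1 inhibition value reported from the GSK PKIS kinase panel screen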
# [2] = biological target: T1, Sphingosine kinase 2 (Homo sapiens) (UniProt Q9NRA0); details: at 0.1 µM
# T1 sequence (whole entry): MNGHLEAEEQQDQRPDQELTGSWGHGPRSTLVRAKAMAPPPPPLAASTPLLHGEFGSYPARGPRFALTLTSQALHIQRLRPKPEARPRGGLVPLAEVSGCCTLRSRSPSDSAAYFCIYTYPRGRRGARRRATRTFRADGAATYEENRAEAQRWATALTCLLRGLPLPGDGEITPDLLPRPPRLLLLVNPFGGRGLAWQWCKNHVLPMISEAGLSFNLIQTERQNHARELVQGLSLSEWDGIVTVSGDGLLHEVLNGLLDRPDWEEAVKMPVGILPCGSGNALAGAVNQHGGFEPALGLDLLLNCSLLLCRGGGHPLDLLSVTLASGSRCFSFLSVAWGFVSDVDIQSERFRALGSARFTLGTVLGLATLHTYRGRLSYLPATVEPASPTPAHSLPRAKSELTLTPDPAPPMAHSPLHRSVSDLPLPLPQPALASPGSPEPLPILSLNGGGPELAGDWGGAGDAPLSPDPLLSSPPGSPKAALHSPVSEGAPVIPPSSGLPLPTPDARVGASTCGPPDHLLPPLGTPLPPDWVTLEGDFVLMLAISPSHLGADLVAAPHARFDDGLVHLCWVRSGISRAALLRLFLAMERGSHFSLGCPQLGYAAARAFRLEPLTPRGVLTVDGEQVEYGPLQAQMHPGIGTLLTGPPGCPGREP
# [3] = biological target: T1, Sphingosine kinase 2 (Homo sapiens); details: at 1 µM
# [4] = biological target: Casein kinase II subunit alpha (Homo sapiens) (UniProt P68400); details: at 0.1 µM
# [5] = biological target: Casein kinase II subunit alpha (Homo sapiens) (UniProt P68400); details: at 1 µM
# [6] = biological target: T2, Inhibitor of nuclear factor kappa-B kinase subunit alpha (Homo sapiens) (UniProt O15111); details: at 0.1 µM
# T2 sequence (whole entry): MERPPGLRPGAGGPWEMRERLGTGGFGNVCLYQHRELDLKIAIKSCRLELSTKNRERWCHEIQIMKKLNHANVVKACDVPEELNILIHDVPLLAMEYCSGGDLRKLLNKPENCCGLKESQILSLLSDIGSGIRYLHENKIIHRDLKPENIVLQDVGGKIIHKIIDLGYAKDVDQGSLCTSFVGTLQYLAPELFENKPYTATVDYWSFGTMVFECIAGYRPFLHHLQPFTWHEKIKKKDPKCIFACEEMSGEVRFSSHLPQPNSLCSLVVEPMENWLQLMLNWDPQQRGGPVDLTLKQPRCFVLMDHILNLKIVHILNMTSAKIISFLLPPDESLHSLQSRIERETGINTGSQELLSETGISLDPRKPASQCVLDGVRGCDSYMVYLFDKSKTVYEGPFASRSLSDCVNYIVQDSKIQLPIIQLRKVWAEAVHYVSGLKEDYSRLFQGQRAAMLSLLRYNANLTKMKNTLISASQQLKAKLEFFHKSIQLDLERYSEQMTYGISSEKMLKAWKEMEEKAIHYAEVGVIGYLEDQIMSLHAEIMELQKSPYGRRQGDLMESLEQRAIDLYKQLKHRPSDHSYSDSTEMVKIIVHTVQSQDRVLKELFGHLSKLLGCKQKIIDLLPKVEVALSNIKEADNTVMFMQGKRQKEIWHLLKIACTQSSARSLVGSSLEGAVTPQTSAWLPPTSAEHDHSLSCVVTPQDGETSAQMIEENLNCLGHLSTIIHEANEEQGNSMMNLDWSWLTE
# [7] = biological target: T2, Inhibitor of nuclear factor kappa-B kinase subunit alpha (Homo sapiens); details: at 1 µM
# [8] = biological target: T3, Inhibitor of nuclear factor kappa-B kinase subunit beta (Homo sapiens) (UniProt O14920); details: at 0.1 µM
# T3 sequence (whole entry): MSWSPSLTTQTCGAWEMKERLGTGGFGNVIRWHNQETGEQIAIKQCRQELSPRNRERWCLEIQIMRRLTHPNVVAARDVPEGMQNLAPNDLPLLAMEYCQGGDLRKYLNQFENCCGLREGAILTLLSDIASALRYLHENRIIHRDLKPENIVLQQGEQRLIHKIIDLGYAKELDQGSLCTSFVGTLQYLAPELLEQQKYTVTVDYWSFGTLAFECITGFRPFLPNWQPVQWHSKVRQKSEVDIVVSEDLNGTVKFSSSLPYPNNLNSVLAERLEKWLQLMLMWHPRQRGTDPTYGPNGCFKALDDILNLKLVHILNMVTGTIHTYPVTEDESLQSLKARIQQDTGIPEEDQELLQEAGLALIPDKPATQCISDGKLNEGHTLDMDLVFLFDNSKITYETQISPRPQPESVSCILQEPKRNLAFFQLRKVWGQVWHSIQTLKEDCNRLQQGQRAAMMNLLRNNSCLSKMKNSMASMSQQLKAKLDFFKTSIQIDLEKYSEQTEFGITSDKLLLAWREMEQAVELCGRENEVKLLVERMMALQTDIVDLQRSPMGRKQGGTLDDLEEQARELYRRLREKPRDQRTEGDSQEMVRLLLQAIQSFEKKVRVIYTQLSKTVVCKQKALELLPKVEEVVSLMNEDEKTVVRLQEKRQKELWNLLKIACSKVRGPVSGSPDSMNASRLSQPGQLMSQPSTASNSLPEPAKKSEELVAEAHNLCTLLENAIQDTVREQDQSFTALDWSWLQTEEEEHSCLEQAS
# [9] = biological target: T3, Inhibitor of nuclear factor kappa-B kinase subunit beta (Homo sapiens); details: at 1 µM
# [10] = biological target: T4, Inhibitor of nuclear factor kappa-B kinase subunit epsilon (Homo sapiens) (UniProt Q14164); details: at 0.1 µM
# T4 sequence (whole entry): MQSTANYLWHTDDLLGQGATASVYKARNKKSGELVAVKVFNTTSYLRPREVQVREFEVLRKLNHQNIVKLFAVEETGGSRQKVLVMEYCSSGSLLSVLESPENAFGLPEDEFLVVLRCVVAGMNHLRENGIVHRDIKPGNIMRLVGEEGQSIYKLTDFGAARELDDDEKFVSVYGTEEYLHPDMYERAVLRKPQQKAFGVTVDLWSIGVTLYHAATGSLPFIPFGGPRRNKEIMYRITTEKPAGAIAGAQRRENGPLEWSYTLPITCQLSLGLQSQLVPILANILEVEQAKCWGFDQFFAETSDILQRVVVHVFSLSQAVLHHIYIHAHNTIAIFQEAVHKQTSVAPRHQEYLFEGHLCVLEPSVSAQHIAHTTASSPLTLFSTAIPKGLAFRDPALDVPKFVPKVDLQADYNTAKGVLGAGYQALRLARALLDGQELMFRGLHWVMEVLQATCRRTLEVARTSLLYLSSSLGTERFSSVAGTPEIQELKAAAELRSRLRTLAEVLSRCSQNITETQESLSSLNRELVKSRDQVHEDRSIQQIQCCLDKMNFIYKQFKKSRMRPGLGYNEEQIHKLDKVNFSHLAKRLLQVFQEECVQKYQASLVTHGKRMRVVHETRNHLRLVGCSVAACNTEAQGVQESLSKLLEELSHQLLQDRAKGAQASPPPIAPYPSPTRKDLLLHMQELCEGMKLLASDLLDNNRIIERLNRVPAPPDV
# [11] = biological target: T4, Inhibitor of nuclear factor kappa-B kinase subunit epsilon (Homo sapiens); details: at 1 µM
# [12] = biological target: T5, Serine/threonine-protein kinase Nek1 (Homo sapiens) (UniProt Q96PY6); details: at 0.1 µM
# T5 sequence (whole entry): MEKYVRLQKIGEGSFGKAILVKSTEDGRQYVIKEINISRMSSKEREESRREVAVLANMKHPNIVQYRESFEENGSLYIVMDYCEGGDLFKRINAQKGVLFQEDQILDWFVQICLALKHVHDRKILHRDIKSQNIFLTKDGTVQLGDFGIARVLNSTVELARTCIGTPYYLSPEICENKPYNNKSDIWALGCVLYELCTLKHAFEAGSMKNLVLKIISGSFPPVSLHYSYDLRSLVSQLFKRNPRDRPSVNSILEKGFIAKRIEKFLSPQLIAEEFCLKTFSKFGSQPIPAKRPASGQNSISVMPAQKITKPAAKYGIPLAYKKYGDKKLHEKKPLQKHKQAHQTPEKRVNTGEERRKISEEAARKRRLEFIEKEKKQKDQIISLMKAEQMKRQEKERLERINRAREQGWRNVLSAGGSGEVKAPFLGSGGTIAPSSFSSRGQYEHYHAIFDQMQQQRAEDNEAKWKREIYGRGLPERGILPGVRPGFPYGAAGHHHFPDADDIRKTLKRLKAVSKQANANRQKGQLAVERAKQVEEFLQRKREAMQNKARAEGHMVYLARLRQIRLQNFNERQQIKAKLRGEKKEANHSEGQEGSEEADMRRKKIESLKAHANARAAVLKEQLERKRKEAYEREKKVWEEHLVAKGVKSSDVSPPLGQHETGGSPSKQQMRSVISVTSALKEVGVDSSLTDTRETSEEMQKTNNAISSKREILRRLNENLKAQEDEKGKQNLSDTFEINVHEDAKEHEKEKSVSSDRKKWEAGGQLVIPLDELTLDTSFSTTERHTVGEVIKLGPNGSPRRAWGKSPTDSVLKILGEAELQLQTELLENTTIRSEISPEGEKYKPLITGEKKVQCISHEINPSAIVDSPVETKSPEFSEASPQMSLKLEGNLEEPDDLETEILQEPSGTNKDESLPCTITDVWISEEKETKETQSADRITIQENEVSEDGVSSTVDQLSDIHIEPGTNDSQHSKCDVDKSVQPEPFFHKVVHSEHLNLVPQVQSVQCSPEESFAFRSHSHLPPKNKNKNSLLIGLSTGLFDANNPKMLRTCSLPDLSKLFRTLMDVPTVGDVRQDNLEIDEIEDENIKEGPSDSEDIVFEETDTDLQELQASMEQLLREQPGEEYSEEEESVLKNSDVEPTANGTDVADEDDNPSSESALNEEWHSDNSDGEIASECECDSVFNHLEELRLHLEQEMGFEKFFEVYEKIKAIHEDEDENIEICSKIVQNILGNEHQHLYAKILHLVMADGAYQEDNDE
# [13] = biological target: T5, Serine/threonine-protein kinase Nek1 (Homo sapiens); details: at 1 µM
# [14] = biological target: T6, Serine/threonine-protein kinase Nek2 (Homo sapiens) (UniProt P51955); details: at 0.1 µM
# T6 sequence (whole entry): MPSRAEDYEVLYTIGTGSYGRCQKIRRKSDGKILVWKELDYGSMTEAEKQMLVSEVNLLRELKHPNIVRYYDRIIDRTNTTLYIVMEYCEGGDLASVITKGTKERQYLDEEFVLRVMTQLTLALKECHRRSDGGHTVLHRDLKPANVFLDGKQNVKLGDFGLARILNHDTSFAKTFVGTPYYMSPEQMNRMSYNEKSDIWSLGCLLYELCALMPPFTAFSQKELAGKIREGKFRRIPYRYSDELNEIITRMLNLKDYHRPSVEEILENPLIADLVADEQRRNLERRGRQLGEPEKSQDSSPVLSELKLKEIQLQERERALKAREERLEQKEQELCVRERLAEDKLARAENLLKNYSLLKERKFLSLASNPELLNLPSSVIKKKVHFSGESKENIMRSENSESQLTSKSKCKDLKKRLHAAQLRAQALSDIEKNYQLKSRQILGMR
# [15] = biological target: T6, Serine/threonine-protein kinase Nek2 (Homo sapiens); details: at 1 µM
# [16] = biological target: Serine/threonine-protein kinase Nek6 (Homo sapiens) (UniProt Q9HC98); details: at 0.1 µM
# [17] = biological target: Serine/threonine-protein kinase Nek6 (Homo sapiens) (UniProt Q9HC98); details: at 1 µM
# [18] = biological target: Serine/threonine-protein kinase Nek7 (Homo sapiens) (UniProt Q8TDX7); details: at 0.1 µM
# [19] = biological target: Serine/threonine-protein kinase Nek7 (Homo sapiens) (UniProt Q8TDX7); details: at 1 µM
# [20] = biological target: T7, Serine/threonine-protein kinase Nek9 (Homo sapiens) (UniProt Q8TD19); details: at 0.1 µM;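 note: reported value is the mean percent inhibition of NEK9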
# T7 sequence (whole entry): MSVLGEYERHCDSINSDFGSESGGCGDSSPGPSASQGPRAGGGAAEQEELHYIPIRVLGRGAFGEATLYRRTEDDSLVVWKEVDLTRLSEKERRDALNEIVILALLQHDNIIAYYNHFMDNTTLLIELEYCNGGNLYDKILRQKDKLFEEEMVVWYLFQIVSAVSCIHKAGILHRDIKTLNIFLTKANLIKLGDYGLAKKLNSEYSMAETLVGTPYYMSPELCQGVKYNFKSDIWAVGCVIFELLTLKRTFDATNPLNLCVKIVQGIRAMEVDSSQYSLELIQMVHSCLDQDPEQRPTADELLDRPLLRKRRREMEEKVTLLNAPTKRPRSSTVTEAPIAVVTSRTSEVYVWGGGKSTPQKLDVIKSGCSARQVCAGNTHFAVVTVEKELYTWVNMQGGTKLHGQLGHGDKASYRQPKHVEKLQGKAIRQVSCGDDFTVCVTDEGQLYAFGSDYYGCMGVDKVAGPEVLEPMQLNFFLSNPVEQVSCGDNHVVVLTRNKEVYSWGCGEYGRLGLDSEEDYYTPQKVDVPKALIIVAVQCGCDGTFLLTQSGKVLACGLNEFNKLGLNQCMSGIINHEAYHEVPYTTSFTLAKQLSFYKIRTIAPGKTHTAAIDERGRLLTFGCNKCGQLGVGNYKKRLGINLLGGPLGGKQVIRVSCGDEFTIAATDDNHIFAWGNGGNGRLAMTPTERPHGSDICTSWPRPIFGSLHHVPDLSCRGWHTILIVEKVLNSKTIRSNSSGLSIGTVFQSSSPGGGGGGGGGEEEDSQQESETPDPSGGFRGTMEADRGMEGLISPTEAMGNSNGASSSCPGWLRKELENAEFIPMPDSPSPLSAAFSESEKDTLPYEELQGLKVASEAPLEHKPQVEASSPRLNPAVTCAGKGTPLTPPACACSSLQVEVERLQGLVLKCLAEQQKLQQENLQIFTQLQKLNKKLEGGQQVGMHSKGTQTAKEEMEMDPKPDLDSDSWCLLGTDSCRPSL
# Sequence of Serine/threonine-protein kinase Nek6 (Homo sapiens) (Q9HC98 whole entry): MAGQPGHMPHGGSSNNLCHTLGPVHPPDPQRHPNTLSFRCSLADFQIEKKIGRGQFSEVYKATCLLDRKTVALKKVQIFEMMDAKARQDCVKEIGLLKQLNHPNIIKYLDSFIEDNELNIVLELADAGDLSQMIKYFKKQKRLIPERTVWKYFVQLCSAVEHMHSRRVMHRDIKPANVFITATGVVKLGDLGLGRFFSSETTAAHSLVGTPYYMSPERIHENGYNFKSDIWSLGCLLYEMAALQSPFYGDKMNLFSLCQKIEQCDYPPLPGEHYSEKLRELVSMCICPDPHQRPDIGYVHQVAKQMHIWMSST
# Sequence of Casein kinase II subunit alpha (Homo sapiens) (P68400 whole entry, looked up): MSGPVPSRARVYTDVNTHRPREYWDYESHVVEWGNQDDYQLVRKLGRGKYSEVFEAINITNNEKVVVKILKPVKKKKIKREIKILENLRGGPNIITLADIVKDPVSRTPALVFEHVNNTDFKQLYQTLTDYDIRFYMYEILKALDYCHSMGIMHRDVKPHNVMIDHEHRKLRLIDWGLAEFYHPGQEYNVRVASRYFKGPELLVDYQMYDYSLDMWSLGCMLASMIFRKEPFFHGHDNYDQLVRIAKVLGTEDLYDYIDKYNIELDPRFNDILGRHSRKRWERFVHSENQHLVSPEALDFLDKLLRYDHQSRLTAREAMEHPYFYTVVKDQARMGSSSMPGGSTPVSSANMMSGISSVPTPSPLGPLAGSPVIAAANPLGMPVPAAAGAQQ
# Sequence of Serine/threonine-protein kinase Nek7 (Homo sapiens) (Q8TDX7 whole entry, looked up): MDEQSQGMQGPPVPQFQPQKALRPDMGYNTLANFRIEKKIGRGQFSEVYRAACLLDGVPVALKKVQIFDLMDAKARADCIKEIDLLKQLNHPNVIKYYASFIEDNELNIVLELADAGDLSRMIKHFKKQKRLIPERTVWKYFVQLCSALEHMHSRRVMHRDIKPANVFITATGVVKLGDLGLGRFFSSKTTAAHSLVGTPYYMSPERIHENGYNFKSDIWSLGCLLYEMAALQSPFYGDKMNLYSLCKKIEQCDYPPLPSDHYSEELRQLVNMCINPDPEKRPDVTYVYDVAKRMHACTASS
# Sequence of Sphingosine kinase 1 (Homo sapiens) (Q9NYA1 whole entry): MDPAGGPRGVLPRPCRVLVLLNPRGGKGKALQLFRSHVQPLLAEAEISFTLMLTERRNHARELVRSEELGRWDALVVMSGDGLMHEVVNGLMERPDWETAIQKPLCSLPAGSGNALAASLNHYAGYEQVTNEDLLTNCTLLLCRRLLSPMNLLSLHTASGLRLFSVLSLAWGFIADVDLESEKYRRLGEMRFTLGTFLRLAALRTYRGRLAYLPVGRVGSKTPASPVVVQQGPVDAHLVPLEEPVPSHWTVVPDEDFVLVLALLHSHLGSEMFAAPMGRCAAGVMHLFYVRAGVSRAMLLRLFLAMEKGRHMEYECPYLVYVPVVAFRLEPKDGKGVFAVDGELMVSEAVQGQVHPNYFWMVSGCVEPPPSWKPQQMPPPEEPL
structure (smiles),measurement,setting,value
Fc1cccc(COc2ccc(Nc3ncnc4cc(-c5ccc[nH]5)sc34)cc2Cl)c1,inhibition,[1],4.94%
same,inhibition,[2],0.87%
same,inhibition,[3],-0.25%
same,inhibition,[4],1.61%
same,inhibition,[5],2.66%
same,inhibition,[6],2.16%
same,inhibition,[7],1.99%
same,inhibition,[8],2.5%
same,inhibition,[9],1.35%
same,inhibition,[10],2.66%
same,inhibition,[11],3.19%
same,inhibition,[12],1.42%
same,inhibition,[13],4.17%
same,inhibition,[14],3.51%
same,inhibition,[15],5.24%
same,inhibition,[16],1.65%
same,inhibition,[17],3.84%
same,inhibition,[18],5.51%
same,inhibition,[19],2.22%
same,inhibition,[20],1.71%
